Compound activity as filed in PubChem BioAssay.
JMJD2A Tudor: blocks the human JMJD2A Tudor domain. AID 504339. Potency, µM (top dose mostly 114 µM), for the others: at the highest dose activity change, negative = inhibition, hits mostly inhibitors. AlphaScreen JMJD2A-Tudor / H3K4me3 peptide binding. O75164. actives 4.4% (n = 390,000); further: potency means the concentration at half of the fitted maximal effect; on the % scale 0 is the no-effect control and ±100 the full control effect; nearly all actives have a fitted effect of over 50% in size
G9a block: blocks human histone lysine methyltransferase G9a. G9a H3K9 monomethylation, AlphaScreen, 2 h. Potency, µM (series often up to 102 µM), inactives show at the highest dose activity, negative = inhibition, actives largely listed as inhibitors. actives 8.8% (n = 350,000); further: potency means the concentration at half of the fitted maximal effect; on the % scale 0 is the no-effect control and ±100 the full control effect; nearly all actives have a fitted effect of over 75% in size
Target sequence (Q96KQ7 913-1193 limits assumed): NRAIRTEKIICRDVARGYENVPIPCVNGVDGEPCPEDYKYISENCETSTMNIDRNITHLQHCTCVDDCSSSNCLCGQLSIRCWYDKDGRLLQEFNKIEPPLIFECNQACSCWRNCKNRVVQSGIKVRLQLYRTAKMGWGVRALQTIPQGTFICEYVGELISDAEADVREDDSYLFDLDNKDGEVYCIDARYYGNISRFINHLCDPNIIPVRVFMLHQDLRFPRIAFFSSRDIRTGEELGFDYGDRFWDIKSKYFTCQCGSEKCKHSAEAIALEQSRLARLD
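G9a (20 nM) preincubated 15 min RT with compounds, then 500 nM biotinylated H3K9 peptide and 20 uM SAM added; 2 h RT reaction. Monomethyl-H3K9 product detected by AlphaScreen with anti-H3K9me1 antibody, streptavidin donor and anti-rabbit IgG acceptor beads.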
CtBP-E1A blk: blocks the CtBP interaction with E1A; AlphaScreen GST-E1A/His-CtBP binding, 1536-well; hits give low values; activity change, % (concentration not given with the values); actives 0.49% (n = 340,000); in the data active means activity change below about -65%; inconclusive means mostly about -30% to -63%; further: on the % scale 0 is the no-effect control and ±100 the full control effect
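Homogeneous bead-based format: GST-tagged E1A captured on glutathione donor beads, His-tagged CtBP on nickel acceptor beads; compounds precede bead addition by 2 h at 37 °C.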
Six1-Eya2 blk: blocks human Six1 binding to Eya2; actives 0.56% (n = 360,000); AlphaScreen GST-Six1/His-Eya2 binding, biochemical; hits give low values; Q15475+O00167; activity change, % (no concentration beside the values); in the data active means activity change below about -65%; inconclusive means mostly about -30% to -63%; further: on the % scale 0 is the no-effect control and ±100 the full control effect
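Compounds are tested against tagged Six1 and Eya2 proteins bridged by glutathione donor and nickel acceptor beads; after a one-hour incubation at 37 °C without light, AlphaScreen emission is recorded.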
BAZ2B inh: inhibitors of human BAZ2B bromodomain | Q9UIF8 | actives 4.4% (n = 360,000) | Potency, µM (highest dose often 114 µM), without a hit: at the top dose activity change, negative = inhibition, hits mostly inhibitors | AlphaScreen BAZ2B-H3K14Ac peptide displacement; further: potency means the concentration at half of the fitted maximal effect; on the % scale 0 is the no-effect control and ±100 the full control effect; nearly all actives have a fitted effect of over 60% in size
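In this displacement format the biotinylated H3(5-23) peptide acetylated at Lys14 serves as ligand at 50 nM, with BAZ2B at 50 nM in PBS pH 7.4 containing 0.01% Tween-20. Donor and acceptor beads are 10 ug/mL final.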
HP1b binding inh: blocks HP1-beta chromodomain binding to methylated histone tails | P83916 | AlphaScreen HP1-beta / biotin-H3K9me3 peptide binding | Potency, µM (top dose mostly 114 µM), inactives show top-dose activity change, negative = inhibition, hits mostly inhibitors | actives 0.56% (n = 390,000) | AID 540317; further: potency means the concentration at half of the fitted maximal effect; nearly all actives have a fitted effect of over 70% in size
Target sequence (P83916 whole entry, looked up): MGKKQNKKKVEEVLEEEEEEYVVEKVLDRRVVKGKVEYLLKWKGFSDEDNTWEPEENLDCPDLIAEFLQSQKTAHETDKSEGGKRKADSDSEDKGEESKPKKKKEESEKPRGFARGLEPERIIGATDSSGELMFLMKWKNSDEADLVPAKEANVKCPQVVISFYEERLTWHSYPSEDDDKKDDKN
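Compound inhibition of the preformed complex between 50 nM HP1-beta and 50 nM biotinylated H3K9me3 peptide was read by AlphaScreen. Buffer was PBS pH 7.4 with 0.01% Tween-20. Incubations ran 30 min at room temperature, with 10 ug/mL donor/acceptor beads.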
Starred values were filed as active, the others as inactive; ? = inconclusive; . = not tested or not shown; ! = not confirmed by another sample; [ ] = remark or other dose. Shown are actives, neighbours in structure and some others; about 10% of the full set was active somewhere. Unless noted, the call rests on the fitted dose curve; in most records, active means well fitted inhibition curve with a large enough effect; inconclusive means small, poorly fitted or top-dose-only effect; inactive means no such curve, though single readings can be large or run the other way.

SMILES	JMJD2A Tudor	G9a block	CtBP-E1A blk	Six1-Eya2 blk	BAZ2B inh	HP1b binding inh
Cc1noc(C)c1-c1ccc2ncnc(NCc3cccs3)c2c1	.	14%[0.501 µM]	.	.	.	.
Cc1ccc(-n2cc(CN(C)Cc3ncc[nH]3)c(-c3cccc(C)c3)n2)cc1	32µM*	?	-27	?	50µM*	-3%
CN1CCC2(CCN3CCc4c(oc5ccccc45)C3C2)N(C)C1=O (centres undefined)	.	16µM*!	.	.	.	.
Cc1cccc(-n2c(-c3csc4ccccc34)n[nH]c2=S)c1	?	1.3µM*	-1	4	?	?
Cc1ccc(C)c(NC(=O)COC(=O)CC2c3ccccc3CCN2S(=O)(=O)c2ccc(F)cc2)c1 (centres undefined)	-4%	18%[59 µM]	6	8	2%	29%
CC(OC(=O)C1CCN(S(=O)(=O)c2ccc3c(c2)OCCO3)CC1)C(=O)NC1(C#N)CCCCC1 (centres undefined)	-5%	.	-17	0	.	25%
Cc1ccn2c(c1)nc(=S)n2C(=O)c1ccccc1	-14%	45µM*	-5	-4	9%	-24%
Cc1ccc(N(CC(=O)Nc2cccc(Cl)c2C)S(C)(=O)=O)cc1	-4%	28%	-11	-1	1%	20%
O=C(NC(=S)Nc1ccc(-c2ccccc2)cc1)c1ccccc1	-34%	.	-3	-11	.	-14%[57 µM]
NC(C(=O)O)C(O)c1ccc(O)c(O)c1 (centres undefined)	.	1.1µM*	.	.	.	.
O=C(CSc1nc2ccc(Cl)cc2[nH]1)c1ccc2c(c1)OCO2	22µM*	35µM*	1	8	50µM*	22%
CCOc1ccc(-n2c(CCC(=O)O)ccc2-c2ccc(Br)cc2)cc1	?	10µM*	.	.	40µM*	?
CCCCN1C[C@H](CSC)[C@@H](CC(=O)Nc2ccc(OC)cc2)C1=O	.	.	-5	-2	.	.
CSc1ccccc1C(=O)NC1CCSc2ccccc21 (centres undefined)	-26%	40µM*	2	1	-9%	5%
O=C(Nc1cccc(S(=O)(=O)NC2=NCCC2)c1)c1ccccc1	-4%	.	0	3	.	34%
CCCCSc1nnc2c(n1)OC(C(=O)c1ccccc1)Nc1ccccc1-2 (centres undefined)	.	7.1µM*	.	.	?	.
Cc1ccc(NC(=O)C2CCCN2S(=O)(=O)c2ccc3nc(-c4ccccc4)[nH]c3c2)cc1F (centres undefined)	?	-29%[59 µM]	.	.	-36%	29%
CCOC(=O)c1ccc(NC(=O)c2c(NCc3sccc3C)sc3c2CCC(C)C3)cc1 (centres undefined)	-33%	?	.	.	-15%	30%
Cc1cc(-c2n[nH]c(=S)n2-c2ccccc2)nn1C	3.2µM*	8.9µM*	0	-1	-11%	26%
O=C(O)c1ccccc1-c1ccccc1C(=O)NCc1ccco1	-35%	50µM*	-1	-2	9%	15%
O=C(CCCCCBr)N1CCC(CC2CC(c3cccc(Br)c3)=NO2)(C(=O)NCC2CCCCC2)CC1 (centres undefined)	?	50µM*	-1	-6	-25%[57.1 µM]	13%
Cc1nc2ccccc2c(=O)n1/N=C/c1ccccc1	1%	28%[0.501 µM]	2	2	0%[57.1 µM]	30%
COc1ccc(Cl)cc1NC(=O)C(C)NC(c1ccccc1)c1ccccc1 (centres undefined)	-1%	79µM*	5	11	-2%	29%
CCc1ccc(NC(=O)C2CCCN(S(=O)(=O)c3ccc4c(c3)oc(=O)n4C)C2)cc1 (centres undefined)	1%	2%[59 µM]	.	.	0%	53%
COC(=O)C1=C(O)/C(=C\c2cc(C)n(-c3ccc(F)cc3)c2C)N=C1C	40µM*	35µM*	2	0	.	-2%
SMILES	JMJD2A Tudor	G9a block	CtBP-E1A blk	Six1-Eya2 blk	BAZ2B inh	HP1b binding inh
COC(=O)C1(C)NC(c2cccc(C)c2)C2C(=O)N(c3ccccc3)C(=O)C21 (centres undefined)	.	.	-7	9	.	.
CCCN1CCC(Oc2cccc(C(=O)NCCc3ccccc3)c2)CC1	-10%	.	-11	12	-18%	12%
N#Cc1ccsc1NC(=O)CN(Cc1ccccc1)Cc1ccccc1	12%	85%[59 µM]	9	9	0%	67%
CCN1CCN(c2nc3c(c(=O)n(C)c(=O)n3C)n2Cc2cccc3ccccc23)CC1	-5%	40µM*	19	-3	-5%	18%
CCc1ccccc1NC(=O)Nc1c[nH]c(=O)[nH]c1=O	-17%	-5%[59 µM]	.	.	0%	0%
Cc1ccnc(SCC(=O)c2ccc(Br)s2)n1	11%	18µM*	5	5	-35%	50%
CC(C)Cn1c(=O)c2sccc2n2c(CCCC(=O)NC3CCCCC3)nnc12	-13%	2%[59 µM]	.	.	-12%	-4%
CC(C)OCCCNC(=O)c1cc(-c2cccs2)nc2ccccc12	0%	22%[0.501 µM]	1	-5	1%	43%
O=C(NCCCOc1cccc(CN2CCCCC2)c1)c1ccc(Cl)c(Cl)c1	3.5µM*	10µM*	-3	4	?	?
Cc1cccc(-c2cc3nc(C)cc(NCCCn4ccnc4)n3n2)c1	-23%[11.4 µM]	?	?	?	18µM*	-13%
COc1ccccc1N1CCN(/N=C/c2ccc(OC)c(OC)c2OC)CC1	?	35µM*	-19	-27	32µM*	-2%
COc1ccc(-n2ncc(C(=O)Nc3ccc4c(c3)OCO4)c2C2CCN(C(=O)OC(C)(C)C)CC2)cc1	?	-27%[59 µM]	.	.	-33%[57.1 µM]	11%
Cc1nc2ccc(S(=O)(=O)N(C)CC(=O)Nc3ccc(C(C)C)cc3)cc2s1	3%	9%[59 µM]	.	.	1%	67%
Cc1ccc(Cl)cc1Nc1nc(-c2sc(NC(=O)c3ccco3)nc2C)cs1	?	?	-6	-4	?	23%
COC(=O)/C=C1/S/C(=N/NC(=O)c2ccccc2OC)NC1=O	-10%	7.9µM*	5	2	-14%	37%
O=C(CSc1nc(=O)n(Cc2ccncc2)c2c1CCC2)Nc1ccccc1	5%	4%[59 µM]	.	.	5%	24%
Cc1ccccc1OCC(=O)Nc1ccc2[nH]ncc2c1	-3%	.	-1	-8	-5%	32%
Brc1cccc(OCCn2ccnc2)c1	3.5µM*	8.9µM*	2	4	40µM*	-16%
CCc1c(C)sc(NC(=O)c2cc(-c3ccco3)on2)c1C#N	-19%	13µM*	23	1	-1%	-14%
O=C(CN1C(=O)NC2(CCCCC2)C1=O)NCCCSc1ccccc1	-3%	14%[12.7 µM]	-2	4	9%	21%
COc1cc(C(=O)Nc2nc(N)n(-c3ccccc3)n2)cc(OC)c1OC	-4%[11.4 µM]	-2%[12.7 µM]	1	-3	50µM*	-9%
O=C(c1cccc(Cl)c1)N1CCn2c1nc1ccccc12	-7%	19%	5	9	-14%	11%
CCOC(=O)Cn1c2ccc(F)cc2c2nc(C)sc21	-1%	-47%	-4	0	11%	37%
CC(C)c1cc(CNC(=O)c2ccc(OC3CCN(Cc4ccccn4)CC3)cc2)on1	45µM*	?	-3	-9	56µM*	2%
CN(C)CCCOc1cccc(Cl)c1	18µM*	14µM*	-1	7	79µM*	?
